This is a sample that favours compounds with a hit; in the whole collection about 2.1% have one here.
S1P2 agonist – S1P2 (human) receptor agonism | AID 729 | S1P2-expressing cell line, agonist reporter read-out | hit rate 0.46% among 97,000 | activation, % at 4.5 µM; in the data active = activation above about 16%;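 note: 0% = vehicle low control and 100% = maximal reference agonist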
hDAT+cocaine – modulates human dopamine transporter uptake under cocaine | Q01959 | LLC-PK1 hDAT cells, [14C]-dopamine uptake with cocaine IC80; actives deviate in either direction | B-score at 10 µM | hit rate 1.3% among 110,000 | AID 449768;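 active = Z score or B-score, a plate-position-corrected score, falls beyond the plate's 99.7% confidence bounds, in either direction; inactive = both scores lie inside the 99.7% bounds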;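 note: scored against the spread of the other compound wells on the same plate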
S1P2 blocker – S1P2 (human) receptor antagonism; cell-based S1P2 antagonist assay, inhibition at 5 uM; O95136; inhibition, % at 5 µM; AID 736; hit rate 0.21% among 97,000; in the data active = inhibition above about 45%;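 note: CRE beta-lactamase reporter cells expressing human S1P2 stimulated with S1P; 0% = agonist at EC80 alone and 100% = agonist plus reference antagonist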
GALR2 ag – agonists of human galanin receptor 2 (GALR2); O43603; GALR2-expressing cells, agonist activation read-out; activation, % (no concentration beside the values); hit rate 0.48% among 140,000; AID 803; in the data active = activation above about 5%, passing the limit was not always enough;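 note: 0% = vehicle buffer wells and 100% = reference agonist at full effect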
Target sequence (O43603 whole entry, looked up): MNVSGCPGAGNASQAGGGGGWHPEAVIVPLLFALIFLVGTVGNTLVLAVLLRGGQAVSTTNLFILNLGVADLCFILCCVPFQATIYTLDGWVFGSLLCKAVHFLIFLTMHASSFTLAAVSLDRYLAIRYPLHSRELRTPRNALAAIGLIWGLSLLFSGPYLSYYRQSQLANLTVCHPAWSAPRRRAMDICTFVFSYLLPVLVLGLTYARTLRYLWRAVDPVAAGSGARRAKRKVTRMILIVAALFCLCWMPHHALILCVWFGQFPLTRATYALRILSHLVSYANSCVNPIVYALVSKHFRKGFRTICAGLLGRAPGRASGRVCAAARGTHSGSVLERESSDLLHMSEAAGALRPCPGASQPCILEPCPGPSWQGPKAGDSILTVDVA
GALR2 blocker – antagonists of human galanin receptor 2 (GALR2) | GALR2-expressing cells, antagonist mode | inhibition, % at 4 µM | hit rate 0.39% among 140,000; in the data active = inhibition above about 27%;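 note: cells stimulated with galanin 1-16 at roughly its EC80; 0% = agonist challenge control and 100% = basal control without agonist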
* = called active by the depositor.

What do the screens show for `CCCOc1ccc(CNC(=S)NCc2ccc(OC(C)C)cc2)cc1`?
GALR2 ag: 0.2; GALR2 blocker: -3.0

How did COc1ccc(-c2nc(Cn3c(SCc4ccc(F)cc4)nc4ccncc43)c(C)o2)cc1OC do in these assays?
S1P2 agonist: -7.4; hDAT+cocaine: 3.09*; S1P2 blocker: 13.5; GALR2 ag: -1.1; GALR2 blocker: -0.7

How did Cc1ccccc1CN1CCN(CC(=O)NCc2ccc3c(c2)OCO3)C1=O do in these assays?
S1P2 agonist: -5.8; hDAT+cocaine: -0.339; S1P2 blocker: 18.3; GALR2 ag: -0.3; GALR2 blocker: -6.0

What do the screens show for `COC(=O)c1sc(Nc2ccccc2)nc1C`?
S1P2 agonist: -4.9; hDAT+cocaine: 0.67; S1P2 blocker: -5.1; GALR2 ag: -0.1; GALR2 blocker: 7.2

Results for CCNc1nc(NCC)nc(OCCOC(=O)Nc2ccccc2)n1 ?
GALR2 ag: -0.4; GALR2 blocker: 0.7

How did CN(C(=O)c1ccc(S(=O)(=O)c2cccc(Cl)c2)c([N+](=O)[O-])c1)C1CCCCC1 do in these assays?
GALR2 ag: -0.4; GALR2 blocker: 8.0

Results for CC(=O)[C@H]1[C@H](c2cccc(Cl)c2)C(C#N)(C#N)[C@@H]2c3ccccc3C=CN21 ?
GALR2 ag: -1.0; GALR2 blocker: 16.7

What do the screens show for `O=C(O)C1CC=CCC1C(=O)Nc1ccc(S(=O)(=O)N2CCCc3ccccc32)cc1` (configuration not stated)?
S1P2 agonist: -3.0; hDAT+cocaine: 1.34*; S1P2 blocker: -4.5; GALR2 ag: -3.0; GALR2 blocker: 2.0

What do the screens show for `COC(=O)c1ccc(CSc2nnc(Nc3ccccc3OC)s2)o1`?
S1P2 agonist: -2.2; hDAT+cocaine: 3.47*; S1P2 blocker: -27.7; GALR2 ag: -0.9; GALR2 blocker: 1.4

What do the screens show for `Cc1csc(NC(=O)c2cc3c(s2)CCCC3)n1`?
S1P2 agonist: -2.7; hDAT+cocaine: 3.22*; S1P2 blocker: -35.2; GALR2 ag: 0.2; GALR2 blocker: 9.3

How did CC(=O)Nc1ccc(S(=O)(=O)N(C)CC(=O)OCC(=O)Nc2ccc3c(c2)OCO3)cc1 do in these assays?
GALR2 ag: -1.2; GALR2 blocker: 11.5

What do the screens show for `Cc1ccc(CNc2nc(C)nc3sc4c(c23)CCC4)cc1`?
S1P2 agonist: -6.3; hDAT+cocaine: 0.00551; S1P2 blocker: 14.3; GALR2 ag: -1.8; GALR2 blocker: 3.2

Results for Cc1ccc(-c2nnc(COc3cccc(-n4cnnn4)c3)o2)cc1 ?
S1P2 agonist: -4.9; hDAT+cocaine: -10.6*; S1P2 blocker: -8.9; GALR2 ag: 0.4; GALR2 blocker: -10.7

How did COc1ccc2c(c1)c1nnc(SCC(=O)N3C(C)CCCC3C)nc1n2C (configuration not stated) do in these assays?
S1P2 agonist: 19.4*; hDAT+cocaine: 1.13; S1P2 blocker: -1.1; GALR2 ag: 0.5; GALR2 blocker: -20.2

What do the screens show for `CCc1nnc(NC(=O)c2ccc(-c3cccc(C(F)(F)F)c3)o2)s1`?
S1P2 agonist: -6.6; hDAT+cocaine: -7.61*; S1P2 blocker: 1.4; GALR2 ag: 3.0; GALR2 blocker: -12.2

Results for Cc1noc(C)c1CSc1nnc(-c2ccccc2)n1Cc1ccco1 ?
S1P2 agonist: -7.3; hDAT+cocaine: 0.214; S1P2 blocker: 0.1; GALR2 ag: -1.4; GALR2 blocker: -11.4

What do the screens show for `COc1cc2c(cc1OC)C1=C(C#N)CCC(=O)N1CC2`?
S1P2 agonist: 62.2*; hDAT+cocaine: 0.597; S1P2 blocker: -27.0; GALR2 ag: 0.3; GALR2 blocker: -22.4

What do the screens show for `O=C(O)c1ccc(C(=O)c2ccc3c(c2)C(=O)N(Cc2ccco2)C3=O)cc1`?
S1P2 agonist: -4.1; hDAT+cocaine: 0.258; S1P2 blocker: -0.5; GALR2 ag: -1.8; GALR2 blocker: -0.5

How did O=C(c1ccccc1)c1cnc(Nc2ccccc2Cl)s1 do in these assays?
S1P2 agonist: -5.2; hDAT+cocaine: -0.0167; S1P2 blocker: 2.7; GALR2 ag: -1.1; GALR2 blocker: 4.8

What do the screens show for `CCCCOC(=O)n1c(SCC(=O)N(CC)CC)nc2ccccc21`?
S1P2 agonist: -2.6; hDAT+cocaine: 3.93*; S1P2 blocker: -11.4; GALR2 ag: -0.1; GALR2 blocker: -9.9

What do the screens show for `Cc1cc(-c2cc(N)n(-c3ccccc3)n2)c(C)n1C1CCCC1`?
S1P2 agonist: -2.5; hDAT+cocaine: 2.06*; S1P2 blocker: -20.4; GALR2 ag: -0.1; GALR2 blocker: -4.8

Results for CCN(CC)c1ccc2cc(S(=O)(=O)c3ccc(C)cc3)c(=O)oc2c1 ?
GALR2 ag: 6.0*; GALR2 blocker: 3.3

What do the screens show for `Cc1nc(CCNC(=O)Cc2ccc(Cl)cc2)cs1`?
S1P2 agonist: 33.9*; hDAT+cocaine: -0.0255; S1P2 blocker: 10.0; GALR2 ag: -2.5; GALR2 blocker: 12.8

Results for O=C(CSc1ncn[nH]1)Nc1ccc(S(=O)(=O)N2CCCC2)cc1 ?
S1P2 agonist: -6.5; hDAT+cocaine: 0.0773; S1P2 blocker: 3.4; GALR2 ag: -0.5; GALR2 blocker: 7.5

Results for COc1ccc(C(=O)N=C2CCC(C#N)=C3c4cc(OC)c(OC)cc4CCN23)cc1 ?
GALR2 ag: 3.2; GALR2 blocker: 14.2

How did CCCCCCOC(=O)C(C#N)c1nc2ccccc2nc1N1CCOCC1 (configuration not stated) do in these assays?
S1P2 agonist: -0.5; hDAT+cocaine: 0.00906; S1P2 blocker: 65.9*; GALR2 ag: -0.8; GALR2 blocker: -1.8

Results for CCCCn1c(SCC(=O)N2CCC(C)CC2)nc2cc(S(N)(=O)=O)ccc21 ?
S1P2 agonist: -5.4; hDAT+cocaine: 3.28*; S1P2 blocker: 16.5; GALR2 ag: 1.3; GALR2 blocker: -3.5

How did CN(C)c1ccc(/C=C/c2cc[n+]([O-])cc2)cc1 do in these assays?
S1P2 agonist: -6.5; hDAT+cocaine: -1.59; S1P2 blocker: 32.5; GALR2 ag: -0.6; GALR2 blocker: 10.3

How did COc1ccc(/C=c2\sc3nc(-c4ccccc4)c(-c4ccccc4)n3c2=O)cc1OC do in these assays?
S1P2 agonist: 22.5*; S1P2 blocker: -3.2; GALR2 ag: -1.9; GALR2 blocker: -13.9

Results for O=C(NCCSCc1ccc(Cl)cc1Cl)c1ccc(CN2CCOCC2)cc1 ?
S1P2 agonist: -1.4; hDAT+cocaine: 3.15*; S1P2 blocker: 20.9; GALR2 ag: -1.6; GALR2 blocker: -3.2

Results for CC(C)(C)S(=O)(=O)c1c(C(=O)O)cccc1C(=O)O ?
S1P2 agonist: -6.3; hDAT+cocaine: -0.0162; S1P2 blocker: -15.3; GALR2 ag: -3.2; GALR2 blocker: 5.4

Results for Cc1nn(CCC#N)c(NC(=O)c2ccc(Cl)cc2)c1P(=O)(Nc1ccc([N+](=O)[O-])cc1)N1CCOCC1 (configuration not stated) ?
S1P2 agonist: -7.7; hDAT+cocaine: -5.6*; S1P2 blocker: 12.6; GALR2 ag: -2.9; GALR2 blocker: -2.6

What do the screens show for `COc1ccc(C[C@H]2CN3C(=NC[C@@H]3C(C)C)N2CCNC(=O)c2ccc(C)c(Br)c2)cc1`?
hDAT+cocaine: -3.15*

Assay outcomes from PubChem BioAssay.
